Compounds with a hit are over-represented: about 3.1% of the library has one in this group of screens.
Tb PFK inh: blocks T. brucei phosphofructokinase; O15648; Potency, µM (highest dose often 57.5 µM), inactives show at the top dose activity, negative = inhibition, actives largely listed as inhibitors; T. brucei PFK, ADP-Glo luminescence; 0.17% of 330,000 active;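 note: 0% = uninhibited 1x PFK enzyme wells and -100% = no-enzyme wells; nearly all actives have a fitted effect of over 60% in size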
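Luminescent ADP detection (ADP-Glo, two-step: ATP depletion then ADP-to-ATP conversion for luciferase) reported PFK activity after 45 min room-temperature reaction of 1.25 nM enzyme with 0.5 mM F6P and 0.1 mM ATP at pH 8.0.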
S-ASM inh: blocks human secretory acid sphingomyelinase | Potency, µM (titrated, usually from 57.5 µM), for the others: at the highest dose activity change, negative = inhibition, actives largely listed as inhibitors | placental ASM, HMU-PC fluorogenic substrate, 60 min | 0.006% of 340,000 active | P17405
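Human placenta-derived ASM preincubated with compound 10 min at room temperature, then reacted with 9 uM (final) fluorogenic HMU-PC substrate for 60 min at 37 C. Stop solution raises pH to 10; fluorescence read at Ex 386/Em 447 nm.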
PLK1 PBD inh: PLK1 (human) polo-box domain binding inhibition. Plk1 PBD binding of FITC phosphopeptide, fluorescence polarization. Potency, µM, for inactives: max response, negative = inhibition, hits mostly inhibitors. 2.8% of 360,000 active. AID 720504; note: series mostly up to about 57 µM; % is set by controls: 0 for no effect and ±100 for the full control effect; nearly all actives have a fitted effect of over 65% in size
VDR inh: blocks the human vitamin D receptor. P11473. VDR-SRC2-3 peptide fluorescence polarization, 2 h. Potency, µM, inactives show max response, negative = inhibition, most hits filed as inhibitors. 0.93% of 400,000 active; note: % is set by controls: 0 for no effect and ±100 for the full control effect
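Fluorescence polarization assay measuring small-molecule disruption of VDR binding to the coregulator peptide SRC2-3. Compounds were pin-transferred (23 nl) into the reagent mix and incubated 2 h at room temperature before reading.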
Pin1 inhibitor: blocks the human prolyl isomerase Pin1. Pin1 FP peptide displacement, HiFluor488, 10 min. 0.009% of 390,000 active. Q13526. AID 504891. Potency, µM (titrated, usually from 115 µM), without a hit: at the highest dose activity, negative = inhibition, hits mostly inhibitors; active = well fitted inhibition curve with a large enough effect in the polarisation, with a control signal flat, not every such curve was filed as active; inconclusive = small, poorly fitted or top-dose-only effect, or effect the other way, or a change in a side signal; inactive = no such curve, though single readings can be large or run the other way; the % refers to the polarisation; note: % is set by controls: 0 for no effect and ±100 for the full control effect
TDP1 block: TDP1 (human) enzyme inhibition | Potency, µM (doses to about 130 µM), without a hit: at the top dose activity change, negative = inhibition, most hits filed as inhibitors | 0.28% of 350,000 active | recombinant TDP1, AlphaScreen DNA substrate cleavage; note: % is set by controls: 0 for no effect and ±100 for the full control effect; nearly all actives have a fitted effect of over 40% in size
Target sequence (Q9NUW8 whole entry, looked up): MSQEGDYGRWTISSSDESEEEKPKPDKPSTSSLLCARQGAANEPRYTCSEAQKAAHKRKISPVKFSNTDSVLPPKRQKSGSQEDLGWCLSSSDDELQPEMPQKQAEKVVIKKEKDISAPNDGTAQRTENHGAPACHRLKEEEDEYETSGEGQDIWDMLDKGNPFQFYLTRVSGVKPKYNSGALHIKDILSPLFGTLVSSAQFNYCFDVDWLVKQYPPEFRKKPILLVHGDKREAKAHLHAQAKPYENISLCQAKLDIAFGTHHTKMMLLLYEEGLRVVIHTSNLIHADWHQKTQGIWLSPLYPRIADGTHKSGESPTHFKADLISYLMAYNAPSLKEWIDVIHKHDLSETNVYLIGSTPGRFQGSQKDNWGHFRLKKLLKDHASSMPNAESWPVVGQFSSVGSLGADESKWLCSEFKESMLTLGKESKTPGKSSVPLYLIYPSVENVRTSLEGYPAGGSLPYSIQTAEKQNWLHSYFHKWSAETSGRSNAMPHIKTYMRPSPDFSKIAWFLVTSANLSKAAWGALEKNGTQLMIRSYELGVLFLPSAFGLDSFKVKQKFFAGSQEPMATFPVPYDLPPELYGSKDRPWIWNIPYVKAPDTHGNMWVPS
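Here, a 5' biotin and 3' phosphotyrosine-FITC DNA oligonucleotide reports Tdp1 activity: intact substrate bridges AlphaScreen beads, while cleavage leaves a 3' phosphate and drops signal. All incubations at room temperature.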
An asterisk follows results filed as active; ? = inconclusive; nt = not tested or not shown; [ ] = dose if it differs, or a comment. Unless noted, calls come from the whole dose curve; as a rule, active = well fitted curve in the direction sought with a large enough effect; inconclusive = small, poorly fitted or top-dose-only effect, or another doubt; inactive = no such curve, though single readings can be large; an effect the other way counts as inactive or inconclusive. Potency is the fitted concentration of half-maximal effect.

SMILES	Tb PFK inh	S-ASM inh	PLK1 PBD inh	VDR inh	Pin1 inhibitor	TDP1 block
CCOc1ccccc1C(=O)N/N=C/c1coc2ccc(C)cc2c1=O	-20%	-2%	-13%	-1%	32%	35µM*
COc1ccc(S(=O)(=O)N2CCC(C(=O)NCCC(=O)Nc3cccc(Cl)c3)CC2)cc1	1%	2%	6.7µM*	28µM*	0%	2%
NC(=O)C1CCN(c2ncc(-c3cccc(N4CCOCC4)c3)s2)CC1	nt	nt	nt	nt	-3%	nt
Cc1ccccc1CS(=O)(=O)Cc1ccc(C(=O)NCCc2ccc(Cl)cc2)o1	nt	nt	nt	9%	-5%	10%
CC[C@H](C)C(=O)O[C@@H]1C[C@H](C)C=C2C=C[C@H](C)[C@@H](CC[C@H]3C[C@@H](O)CC(=O)O3)[C@H]21	nt	nt	nt	-1%	nt	5%[21 µM]
O=C(CSc1ccccc1Cl)c1ccco1	?	0%	21µM*	?	-3%	-6%
Cc1c(NC(=O)Nc2ccccc2[N+](=O)[O-])c(=O)n(-c2ccccc2)n1C	1%	0%	2%	13%	-3%	nt
CC(=O)CCSc1ncnc2sc(-c3ccccc3)cc12	1%	3%	-1%	5%	6%	2%
CCCCCCCCCCCCCC/C(C(=O)O)=C(\C)C(=O)O	nt	nt	nt	-1%	nt	-4%
CCOC(=O)C1CCN(C(=O)c2ccccc2NC(=O)c2ccc(Cl)cc2)CC1	0%	-1%	15µM*	?	1%	3%
CCN(CC(=O)Nc1c(F)cccc1F)C(=O)/C=C/c1ccc2ccccc2n1	?	-3%	13µM*	-6%	nt	nt
O=c1cc(-c2cccc(O)c2O)oc2ccccc12	nt	nt	nt	nt	nt	17%
CC1(C)CC(=O)C(C(=O)/C=C/NCCc2ccccc2)C(=O)C1	2%	-1%	-3%	3%	-9%	3%
CC(C)C[C@H](NC(=O)[C@H](Cc1ccccc1)NC(=O)CNC(=O)[C@H](CCC(=O)O)NC(=O)[C@H](CCCNC(=N)N)NC(=O)[C@H](C)NC(=O)[C@H](C)NC(=O)[C@@H](N)CC(=O)O)C(=O)N[C@@H](CC(=O)O)C(=O)N[C@H](C(=O)N[C@@H](CC(C)C)C(=O)N[C@H](C(=O)N[C@H](C(=O)N[C@@H](CC(C)C)C(=O)N[C@@H](Cc1cnc[nH]1)C(=O)N[C@@H](CCCNC(=N)N)C(=O)N[C@@H](C)C(=O)NCC(=O)N[C@@H](C)C(=O)N[C@@H](CCCNC(=N)N)C(=O)O)C(C)C)C(C)C)[C@@H](C)O	nt	nt	nt	16%	nt	12%
CCOC(=O)C(CC)Sc1nc2c(c(=O)[nH]c(=O)n2C)n1C/C=C(/C)Cl (stereo not drawn)	-6%	2%	2.7µM*	32µM*	1%	2%
Cc1ccc(CNC(=O)CSc2nc3[nH]ncc3c(=O)[nH]2)cc1	1%	-2%	27µM*	-23%	2%	4%
CCOc1ccc(S(=O)(=O)N/N=C(\C)c2ccc(OC)cc2OC)cc1	-1%	-4%	15µM*	?	-8%	11%
Cc1ccccc1S(=O)(=O)Cc1ccc(C(=O)NC2CCCCC2)o1	2%	-2%	21µM*	-24%	-5%	5%
CCc1cc2c(nc1CC)CCN(CC/C(C)=N/O[C@@H](C)CN1CCCc3nc(C)c(C)cc31)C2	nt	nt	nt	nt	nt	7%[21 µM]
Cc1ccccc1OCC(=O)NCC(=O)OCC(=O)c1ccc(Br)cc1	nt	nt	nt	1%	-1%	1%
N#CC(Sc1ccccn1)c1ccc(Cl)cc1 (stereo not drawn)	-12%	73%	7.5µM*	?	7%	-1%
Cc1ccc(NC(=O)c2c(NC(=O)C(F)(F)F)sc3c2CCCCC3)cc1	nt	nt	nt	?	-24%	1%[12.3 µM]
Cc1cc(-c2nn3c(-c4ccccc4)nnc3s2)c2ccccc2n1	1%	1%	12µM*	?	-4%	-3%
CN(C)CCC(=O)N1c2ccccc2Sc2ccc(Cl)cc21	-23%	1%	-1%	12%	5%	3%
CCc1ccc(N=C2NC(=O)/C(=C/c3cc(OC)c(OC)c(OC)c3)S2)cc1	0%	-12%	-2%	-3%	6%	nt
SMILES	Tb PFK inh	S-ASM inh	PLK1 PBD inh	VDR inh	Pin1 inhibitor	TDP1 block
O=C(CN1C(=O)/C(=C/c2ccco2)SC1=S)Nc1ccc(O)c(C(=O)O)c1	24%	6%	?	-6%	nt	-18%
COc1ccc(C)cc1NC(=O)N1CCC(CN2CCOCC2)CC1	nt	nt	nt	6%	4%	-11%
COC(=O)NNC(=O)C12CC3CC(CC(C3)C1)C2	-18%	nt	-12%	18%	2%	-8%
Cc1cc(C)n(CC(C)NC(=O)c2cc(COc3c(F)cccc3F)on2)n1 (stereo not drawn)	0%	-1%	19µM*	?	5%	2%
CC(=O)NCCNc1ncnc2ccc(-c3ccoc3)cc12	nt	nt	nt	40µM*	nt	nt
O=S(=O)(Nc1cccc2cccnc12)c1cccs1	nt	nt	nt	3%	-10%	1%
Cc1ccc(C)c(OCCn2cc(/C=C(\C#N)C(=O)NCC3CCCO3)c3ccccc32)c1 (stereo not drawn)	2%	13%	30µM*	-18%	68%	3%
Cc1ccc(C(=O)NCCCc2ccccc2)c(C)c1	-5%	5%	24µM*	0%	-3%	-11%
CCOC(=O)Cc1csc(NC(=O)CSc2nc3sc(C(=O)O)c(C)c3c(=O)[nH]2)n1	0%	-1%	-14%	-1%	-8%	2%
Cc1ccc(S(=O)(=O)NN2C(=O)/C(=C/c3ccc(F)cc3)SC2=S)cc1	14%	-1%	?	-27%	-13%	5%
O=C1C=CC(=O)N1c1ccccc1N1C(=O)C=CC1=O	nt	-3%	1.5µM*	3.2µM*	?	nt
N#Cc1cn(CC(=O)N2CCCc3ccccc32)c2ccccc12	-8%	0%	-1%	16%	-4%	2%
O=C(O)/C=C/C(=O)NNC(=O)c1ccc(Cl)cc1Cl	0%	4%	24µM*	-2%	-3%	-3%
Cc1sc(NC(=O)CCS(=O)(=O)c2ccccc2)c(C#N)c1C	-22%	0%	13µM*	89µM*	-3%	nt
COc1cccc(C(=O)NC2CCN(CC(=O)Nc3nccs3)CC2)c1	0%	3%	24µM*	-4%	0%	6%
O=C(CNC(=O)c1ccco1)Nc1ccc(F)cc1	-4%	0%	27µM*	-13%	-3%	-8%
Nc1nc(CN2CCOCC2)cs1	4%	-2%	24µM*	?	-7%	4%
O=[S+]([O-])(c1ccc(-c2ccccc2)cc1)N1CCN([S+](=O)([O-])c2ccc3c(c2)OCCO3)CC1	nt	nt	nt	nt	3%	nt
O=C(Cn1cc(F)c(=O)[nH]c1=O)NCCO	3%	-1%	5.3µM*	-3%	0%	5%
CC1=NN(c2ccc(C)cc2)C(=O)/C1=C\c1ccc(Br)s1	3%	-3%	-21%	-21%	-6%	7%
Cc1ccsc1/C=N/N1CCN(Cc2ccccc2)CC1	-1%	3%	21µM*	5%	-1%	6%

Source: PubChem (National Center for Advancing Translational Sciences (NCATS))
